JMJD2A Tudor inh: inhibitors of human JMJD2A Tudor domain; AlphaScreen JMJD2A-Tudor / H3K4me3 peptide binding; actives 4.4% (n = 390,000); Potency, µM (highest dose often 114 µM), usual class: inhibitors; also: nearly all actives have a fitted effect of over 50% in size
Target sequence (O75164 whole entry, looked up, the tested form may be a part): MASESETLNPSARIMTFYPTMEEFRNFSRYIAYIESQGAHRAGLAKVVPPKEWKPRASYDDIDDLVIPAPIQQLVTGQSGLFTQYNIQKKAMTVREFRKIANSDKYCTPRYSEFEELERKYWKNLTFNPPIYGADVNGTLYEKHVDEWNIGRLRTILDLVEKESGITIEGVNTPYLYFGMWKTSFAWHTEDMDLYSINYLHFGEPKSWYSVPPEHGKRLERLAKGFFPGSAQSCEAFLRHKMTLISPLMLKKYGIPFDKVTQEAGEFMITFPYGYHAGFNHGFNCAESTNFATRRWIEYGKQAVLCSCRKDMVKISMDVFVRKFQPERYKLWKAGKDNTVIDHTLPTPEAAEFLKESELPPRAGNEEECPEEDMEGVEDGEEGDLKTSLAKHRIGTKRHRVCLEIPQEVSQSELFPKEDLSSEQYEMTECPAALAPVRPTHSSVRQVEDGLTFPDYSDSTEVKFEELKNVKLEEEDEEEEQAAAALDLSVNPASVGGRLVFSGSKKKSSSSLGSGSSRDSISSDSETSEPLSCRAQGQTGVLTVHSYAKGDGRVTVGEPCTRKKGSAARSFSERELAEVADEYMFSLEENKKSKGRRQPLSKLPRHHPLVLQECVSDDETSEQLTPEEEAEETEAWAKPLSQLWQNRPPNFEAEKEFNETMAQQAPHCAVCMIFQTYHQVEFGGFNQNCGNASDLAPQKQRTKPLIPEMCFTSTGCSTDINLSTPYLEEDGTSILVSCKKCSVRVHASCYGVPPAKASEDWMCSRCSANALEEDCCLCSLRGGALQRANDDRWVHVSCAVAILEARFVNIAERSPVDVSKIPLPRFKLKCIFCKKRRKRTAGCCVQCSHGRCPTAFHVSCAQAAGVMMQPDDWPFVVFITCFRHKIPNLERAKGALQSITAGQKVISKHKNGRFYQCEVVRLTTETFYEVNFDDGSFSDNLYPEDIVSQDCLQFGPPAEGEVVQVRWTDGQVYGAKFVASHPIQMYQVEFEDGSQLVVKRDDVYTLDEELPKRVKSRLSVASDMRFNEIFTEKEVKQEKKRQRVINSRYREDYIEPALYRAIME
HP1b binding inh: blocks HP1-beta chromodomain binding to methylated histone tails. AlphaScreen HP1-beta / biotin-H3K9me3 peptide binding. AID 540317. Potency, µM (doses to about 114 µM), most hits filed as inhibitors. P83916. actives 0.56% (n = 390,000); also: nearly all actives have a fitted effect of over 70% in size
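Compound inhibition of the preformed complex between 50 nM HP1-beta and 50 nM biotinylated H3K9me3 peptide was read by AlphaScreen. Buffer was PBS pH 7.4 with 0.01% Tween-20. Incubations ran 30 min at room temperature, with 10 ug/mL donor/acceptor beads.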
BAZ2B block: blocks human BAZ2B; Potency, µM (titrated, usually from 114 µM), hits mostly inhibitors; AID 504333; actives 4.4% (n = 360,000); Q9UIF8; AlphaScreen BAZ2B-H3K14Ac peptide displacement; also: nearly all actives have a fitted effect of over 60% in size
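BAZ2B 50 nM plus b-H3(5-23)K14Ac 50 nM, PBS pH 7.4/0.01% Tween-20, 30 min RT; compound added (max 110 uM), 30 min RT; streptavidin donor/Ni-chelate acceptor beads 10 ug/mL final, 20 min dark; AlphaScreen read.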
G9a inh: blocks human histone lysine methyltransferase G9a; Q96KQ7; Potency, µM (top dose mostly 102 µM), actives largely listed as inhibitors; actives 8.8% (n = 350,000); AID 504332; G9a H3K9 monomethylation, AlphaScreen, 2 h; also: nearly all actives have a fitted effect of over 75% in size
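Readings reflect AlphaScreen signal from monomethyl-H3K9 antibody detection. HMT at 20 nM; substrate b-H3K9 500 nM; cofactor SAM 20 uM; 2 h RT reaction; compounds tested as titrations in qHTS with 15 min preincubation.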
Sfp PPTase inh: inhibitors of Bacillus subtilis Sfp phosphopantetheinyl transferase | Biochemical Sfp PPTase activity, qHTS | Potency, µM, actives largely listed as inhibitors | actives 3.5% (n = 310,000);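 also: the enzyme is Sfp with the accession as filed and its product quenches rhodamine fluorescence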
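Sfp 15 nM + cpd, 15 min RT; start w/ rhodamine-CoA 5 uM, BHQ-2-YbbR 12.5 uM (final); 50 mM Hepes pH 7.6, 10 mM MgCl2, 0.01% NP-40, 0.01% BSA; read 525/598 nm at 0 and 30 min.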
Numbers stand for hits; ! = not confirmed by another sample; [ ] = another dose, or the depositor's remark. Only some compounds are listed: those with a hit (about 12% of all), similar ones and a draw of the others. Calls follow the shape of the dose curve; as a rule, active = well fitted curve in the direction sought with a large enough effect; inconclusive = small, poorly fitted or top-dose-only effect, or another doubt; inactive = no such curve, though single readings can be large; an effect the other way counts as inactive or inconclusive.

How did O=C(CN1CCN(C2CCCCC2)CC1)NCCC1=CCCCC1 do in these assays?
JMJD2A Tudor inh: 12.6µM; HP1b binding inh: inconclusive; BAZ2B block: 50.1µM; Sfp PPTase inh: 79.4µM

Results for CCN1C(=O)C(C(=O)c2ccccc2)SC1=S (centres undefined) ?
JMJD2A Tudor inh: 56µM; HP1b binding inh: inactive; BAZ2B block: 56µM; G9a inh: 22µM; Sfp PPTase inh: 20µM

How did C[C@@H]1CN(S(=O)(=O)C(C)(C)C)[C@@H](CCO)/C1=C\c1ccccc1 do in these assays?
JMJD2A Tudor inh: inactive; HP1b binding inh: inactive

What do the screens show for `O=C(Nc1ccccc1C(=O)N1CCCCC1)NC1CCCCC1`?
JMJD2A Tudor inh: 79.4µM; HP1b binding inh: inactive; BAZ2B block: inactive; Sfp PPTase inh: inactive

Results for O=[N+]([O-])c1ccc(OCCN2CCCCCC2)cc1 ?
JMJD2A Tudor inh: 2.8µM; HP1b binding inh: inconclusive; BAZ2B block: 50µM; G9a inh: 32µM; Sfp PPTase inh: inactive

How did O=C(COC(=O)Cc1ccc(F)cc1)NCc1ccco1 do in these assays?
JMJD2A Tudor inh: inactive; HP1b binding inh: inactive; BAZ2B block: 50.1µM; G9a inh: inconclusive; Sfp PPTase inh: inactive

How did COc1ccc(CCNCC(=O)Nc2ccc(OC(F)(F)F)cc2)cc1OC do in these assays?
JMJD2A Tudor inh: 20µM; HP1b binding inh: inconclusive; BAZ2B block: inconclusive; G9a inh: 32µM; Sfp PPTase inh: inactive

Results for Cc1ccccc1Nc1cc2ccccc2c(=O)[nH]1 ?
JMJD2A Tudor inh: 45µM!; HP1b binding inh: inactive; BAZ2B block: inactive; G9a inh: inconclusive; Sfp PPTase inh: inactive

How did CCC(=O)NC(NC(=S)Nc1ccc(S(N)(=O)=O)cc1)C(Cl)(Cl)Cl (centres undefined) do in these assays?
JMJD2A Tudor inh: inactive; HP1b binding inh: inactive; BAZ2B block: inactive; G9a inh: 8.9µM; Sfp PPTase inh: inactive

What do the screens show for `Cc1ccc(-n2c(SCC(N)=O)nnc2-c2cnccn2)cc1`?
JMJD2A Tudor inh: inactive; HP1b binding inh: inactive; BAZ2B block: inactive; G9a inh: inactive; Sfp PPTase inh: inactive

What do the screens show for `CCOC(=O)c1[nH]c2ccc(OC)cc2c1NC(=O)c1cccc(OC)c1`?
JMJD2A Tudor inh: inactive; HP1b binding inh: inactive; BAZ2B block: inactive; G9a inh: inconclusive; Sfp PPTase inh: inactive

Results for CC(Cc1nnc(SCC(=O)O)n1N)c1ccccc1 (centres undefined) ?
JMJD2A Tudor inh: inconclusive; HP1b binding inh: inactive; BAZ2B block: inactive; G9a inh: inactive[12.7 µM]; Sfp PPTase inh: inactive

What do the screens show for `CC(=O)Nc1ccc(NC(=S)Nc2ccc(F)cc2)cc1`?
JMJD2A Tudor inh: inactive; HP1b binding inh: inactive; BAZ2B block: inactive; G9a inh: inactive; Sfp PPTase inh: inactive

How did c1csc(CN2CCOCC2)c1 do in these assays?
JMJD2A Tudor inh: 2.8µM; HP1b binding inh: inconclusive; BAZ2B block: 35µM; G9a inh: 8.9µM; Sfp PPTase inh: inactive

How did CCN1C(=O)CC(c2ccccc2)CC1=O do in these assays?
JMJD2A Tudor inh: inactive; HP1b binding inh: inactive; BAZ2B block: inactive; G9a inh: inactive[2.33 µM]

What do the screens show for `Cn1ncc(Cl)c1C(=O)N/N=C/c1ccccn1`?
JMJD2A Tudor inh: inconclusive; HP1b binding inh: inactive; BAZ2B block: 22µM; G9a inh: inactive; Sfp PPTase inh: inconclusive

Results for S=C(Nc1ccc(Cl)cc1)NC1CCCCC1 ?
JMJD2A Tudor inh: inactive; HP1b binding inh: inactive; BAZ2B block: inactive; G9a inh: inactive; Sfp PPTase inh: inactive

Results for CN(C)c1ccc(CNC(=O)C(Cc2ccccc2)NS(=O)(=O)c2ccc3c(c2)oc(=O)n3C)cc1 (centres undefined) ?
JMJD2A Tudor inh: inactive; HP1b binding inh: inactive; BAZ2B block: inactive; G9a inh: inactive

Results for CC(NC(=O)c1cc2ccccc2oc1=O)c1ccccc1 (centres undefined) ?
JMJD2A Tudor inh: inactive; HP1b binding inh: inactive; BAZ2B block: inactive; G9a inh: inactive; Sfp PPTase inh: inactive

How did O=C1c2oc3ccc(Cl)cc3c(=O)c2C(c2ccco2)N1CCN1CCOCC1 (centres undefined) do in these assays?
JMJD2A Tudor inh: inactive; HP1b binding inh: inactive; BAZ2B block: inactive; G9a inh: 11µM; Sfp PPTase inh: inactive
